Compounds with a hit are over-represented: about 3.8% of the library has one in this group of screens.
MBNL1 CUG block = MBNL1-poly(CUG) RNA binding inhibition; AID 2675; Q9NR56; TR-FRET MBNL1-His/biotin-(CUG)12 binding, 665/545 ratio; Potency, µM (series often up to 57.5 µM), without a hit: at the highest dose activity change, negative = inhibition, hits mostly inhibitors; 280,000 tested, 0.036% active; active = well fitted inhibition curve with a large enough effect in the signal ratio, with a control signal flat, not every such curve was filed as active; inconclusive = small, poorly fitted or top-dose-only effect, or effect the other way, or a change in a side signal; inactive = no such curve, though single readings can be large or run the other way; the % refers to the signal ratio; also: potency is read from the fitted curve at half-maximal effect; % is scaled to controls: 0 for no effect and ±100 for the full control effect
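TR-FRET readout: Ex 340 nm, 665/545 nm emission ratio, normalized to buffer-only (basal) and MBNL1-(CUG)12 controls. Complex of MBNL1-His with Biotin-(CUG)12, compounds 92 nM–58 uM, incubated 60 min at room temperature.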
VDR inh = inhibitors of human vitamin D receptor | P11473 | VDR-SRC2-3 peptide fluorescence polarization, 2 h | Potency, µM, for inactives: max response, negative = inhibition, usual class: inhibitors | 400,000 tested, 0.93% active | AID 504847; also: potency is read from the fitted curve at half-maximal effect; % is scaled to controls: 0 for no effect and ±100 for the full control effect
Target sequence (P11473 whole entry, looked up): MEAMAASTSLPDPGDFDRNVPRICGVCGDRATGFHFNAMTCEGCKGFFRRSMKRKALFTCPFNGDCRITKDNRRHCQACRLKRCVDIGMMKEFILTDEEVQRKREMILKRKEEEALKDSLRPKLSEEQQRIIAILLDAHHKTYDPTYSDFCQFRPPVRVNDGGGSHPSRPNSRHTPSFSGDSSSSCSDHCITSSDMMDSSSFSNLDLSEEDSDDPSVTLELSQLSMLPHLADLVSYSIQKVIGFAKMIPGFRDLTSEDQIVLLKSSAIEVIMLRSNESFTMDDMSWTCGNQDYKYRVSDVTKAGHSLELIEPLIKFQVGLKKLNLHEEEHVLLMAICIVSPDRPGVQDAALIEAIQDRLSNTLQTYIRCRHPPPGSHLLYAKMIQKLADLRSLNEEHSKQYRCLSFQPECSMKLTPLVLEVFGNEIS
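FP read-out; VDR + SRC2-3 coactivator peptide; 23 nl compound by pintool; 2 h RT incubation; reagents held at 4 deg C, protected from light.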
KCNH2 WT inh = blocks the wildtype human KCNH2 potassium channel | 340,000 tested, 0.37% active | Q12809 | U2OS, BacMam KCNH2, thallium flux FluxOr; hits give low values | activity change, % at 1.84 µM;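 active = maximum activity change below -70%; inconclusive = maximum activity change between -70% and -50%; inactive = maximum activity change above -50%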; also: % is scaled to controls: 0 for no effect and ±100 for the full control effect
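U2OS cells were transduced with wild-type KCNH2 virus (2.03 x 10^8 / mL) for 4 h at room temperature, then cultured overnight at 37 C. Thallium flux was read with FluxOr dye. Rate constants were normalized to DMSO controls.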
KCNH2 3.1 inh = KCNH2 3.1 (human) potassium channel inhibition; U2OS KCNH2 3.1, thallium flux FluxOr; hits give low values; activity change, % (tested at about 1.8 µM); 340,000 tested, 0.95% active; AID 720553;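 active = maximum activity change below -70%; inconclusive = maximum activity change from -70% to -50%; inactive = maximum activity change above -50%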;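 also: thallium influx rate constant from kinetic fluorescence after stimulation buffer; % is scaled to controls: 0 for no effect and ±100 for the full control effect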
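Virally transduced U2OS (3.1 isoform, 4 h infection in dark at RT) → overnight 37 C → FluxOr + Red40 in HBSS/HEPES, 45 min → stimulation buffer, 2 min kinetic read → rate constant vs DMSO controls.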
PLK1 PBD block = blocks phosphopeptide binding to human PLK1 polo-box domain; P53350; Plk1 PBD binding of FITC phosphopeptide, fluorescence polarization; Potency, µM, for inactives: max response, negative = inhibition, hits mostly inhibitors; 360,000 tested, 2.8% active; AID 720504; also: potency is read from the fitted curve at half-maximal effect; series mostly up to about 57 µM; % is scaled to controls: 0 for no effect and ±100 for the full control effect; nearly all actives have a fitted effect of over 65% in size
CBFb RUNX1 block = CBF-beta/RUNX1 interaction disruption | AlphaScreen CBFb-His/RUNX1-biotin binding, biochemical | 230,000 tested, under 10 active | Potency, µM (highest dose often 59.8 µM), inactives show at the highest dose activity, negative = inhibition, most hits filed as inhibitors; also: % of control where 0% means no effect
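AlphaScreen proximity signal reports loss of binding between His-tagged CBF-beta and biotin-labelled RUNX1, each at 30 nM. Proteins are pre-associated for 20 minutes, compounds added for 15 minutes, then beads for 90 minutes, all at ambient temperature.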
VDR inh confirm = inhibits human vitamin D receptor, primary hit validation; VDR-coactivator inhibition assay, qHTS confirmation; 840 tested, 89% active; shares compounds with VDR inh; Potency, µM, hits mostly inhibitors; also: potency is read from the fitted curve at half-maximal effect
VDR FP fluor = blocks human VDR-coactivator binding in fluorescein assay. shares compounds with VDR inh. VDR-coactivator binding, fluorescein fluorescence polarization. Potency, µM (titrated, usually from 57.1 µM), inactives show top-dose activity change, negative = inhibition, actives largely listed as inhibitors. 840 tested, 48% active. AID 602200; also: potency is read from the fitted curve at half-maximal effect
VDR bla reporter = confirmation of human vitamin D receptor inhibitors in reporter cells. Potency, µM (highest dose often 46.1 µM), for the others: at the top dose activity change, negative = inhibition, most hits filed as inhibitors. 840 tested, 23% active. shares compounds with VDR inh. VDR beta-lactamase reporter cells, FRET ratio; cells co-treated with VDR agonist LG190178; also: potency is read from the fitted curve at half-maximal effect; % is scaled to controls: 0 for no effect and ±100 for the full control effect
VDR viability = cell toxicity, VDR inhibitor hit counter-screen; shares compounds with VDR inh; cytotoxicity counter-screen, cell viability, qHTS; Potency, µM (top dose mostly 48.3 µM), for the others: top-dose activity change, negative = cytotoxicity, hits mostly cytotoxic; 840 tested, 18% active;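 also: potency is read from the fitted curve at half-maximal effect; plate controls were DMSO for no effect and high-concentration cycloheximide for full effect; nearly all actives have a fitted effect of over 75% in size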
Active calls of the source: *; ? = inconclusive; / = no result shown; [ ] = dose if it differs, or a comment. Unless noted, calls follow the shape of the dose curve; as a rule, active = well fitted curve in the direction sought with a large enough effect; inconclusive = small, poorly fitted or top-dose-only effect, or another doubt; inactive = no such curve, though single readings can be large; an effect the other way counts as inactive or inconclusive.

SMILES	MBNL1 CUG block	VDR inh	KCNH2 WT inh	KCNH2 3.1 inh	PLK1 PBD block	CBFb RUNX1 block	VDR inh confirm	VDR FP fluor	VDR bla reporter	VDR viability
O=C(O)c1cccc(N2C(=O)c3cccc4c(Cl)ccc(c34)C2=O)c1	?	-5%	-14	7	-9%	-6%	/	/	/	/
c1ccc2c(C3=NNC(=NC4CC4)SC3)c[nH]c2c1	/	?	-10	8	-16%	-14%	/	/	/	/
CCN(CC)S(=O)(=O)c1ccc2c(c1)N(CC(=O)Nc1cccc(C)c1C)C(=O)C1CCCN21 (stereo unspecified)	/	0%	/	/	/	/	/	/	/	/
CN(NC(=O)Nc1ccccc1)c1cnn(C)c(=O)c1Cl	/	-15%	-7	-14	-12%	3%	/	/	/	/
Cc1c(Cl)cccc1NC(=O)c1oc2ccc(S(=O)(=O)N3CCC4(CC3)OCCO4)cc2c1C	/	6%	/	/	/	/	/	/	/	/
O=C(COc1ccc(Cl)cc1)Nc1sc2c(c1C(=O)Nc1cccc(Cl)c1)CCCC2	/	?	/	/	/	/	7.9*	7.9µM*	-7%	-4%
COc1cccc(C(=O)NNC(=O)c2ccccc2)c1	-12%	-2%	-17	4	4%	/	/	/	/	/
O=C(Cn1c(=O)n(-c2ccccc2Cl)c(=O)c2sc3ccccc3c21)NC1CCCC1	/	7%	/	/	/	/	/	/	/	/
CCOC(=O)c1sc(NC(=O)c2ccncc2)c(C#N)c1C	-19%	45µM*	-12	6	3.8µM*	7%	3.8*	?	5%	?
CC#CCN1c2ccccc2[C@]23C[C@@H](C(=O)OC)N(S(=O)(=O)c4ccc5c(c4)OCCN5C)C2=NC(C(=O)OC)=C(C(=O)OC)[C@H]13	/	/	/	/	/	0%[13.1 µM]	/	/	/	/
Cc1ccc(C(=O)c2no[n+]([O-])c2C(=O)c2ccc(C)cc2)cc1	?	?	-3	/	?	6%	10*	18µM*	6.5µM*	13µM*
Cc1ccc(S(=O)(=O)Nc2nsc(N)n2)cc1	-1%	7.1µM*	-12	12	-6%	4%	5.3*	?	27%	-10%
CCc1cnc2c(c1SCC(=O)c1ccc(OC)cc1)c(=O)n(C)c(=O)n2C	/	14%	/	/	/	/	/	/	/	/
CCCNC(=S)N1CCN(CC)CC1	/	-18%	-6	0	-13%	3%	/	/	/	/
CCOC(=O)C1=C(Cc2ccc(OC)cc2)C(=O)c2ccccc2C1=O	?	7.9µM*	-14	-9	12µM*	-5%	0.71*	?	23µM*	?
O=C1OC(NC(=O)c2ccccc2)C(n2cc(CO)nn2)=C1Cl (stereo unspecified)	-8%	40µM*	2	7	9.5µM*	-4%	?	?	10%	24%
COc1ccc(CCNC(=O)c2cc(-c3ccccc3O)n[nH]2)cc1OC	0%	-1%	-2	9	-2%	0%	/	/	/	/
O=C1Nc2ccccc2/C1=C\C(=O)c1ccccc1	-6%	?	-2	-5	19µM*	/	8.9*	3.5µM*	?	?
Cc1cc(NC(=O)CSc2nc(-c3cccs3)cc(C(F)(F)F)n2)no1	15%	8%	?	3	-10%	13%	/	/	/	/
Cc1ccc(C(C)C)c(OCCSc2nc(-c3ccccc3F)nc3cc(=O)[nH]n23)c1	/	0%	/	/	/	/	/	/	/	/
CCCCOC(=O)c1ccc(NC(=O)CC2NCCNC2=O)cc1 (stereo unspecified)	/	1%	/	/	/	/	/	/	/	/
O=C1C(Cl)=C(N2CCCCCC2)C(=O)N1c1ccccc1Cl	20%	-7%	-38	2	?	/	/	/	/	/
Cc1ccc(NC(=O)CCS(=O)(=O)c2ccc3c(c2)NC(=O)C(C)S3)cc1Cl (stereo unspecified)	3%	-5%	2	3	-5%	/	/	/	/	/
C=CCN1C(=O)/C(=N/n2cnnc2)c2ccccc21	8%	40µM*	1	-2	-23%	1%	17*	?	23%	-26%
CCCN(CCC)C(=O)Cn1c(=O)n(-c2ccc(CC)cc2)c(=O)c2c3c(sc21)CCC3	/	17%	/	/	/	/	/	/	/	/
SMILES	MBNL1 CUG block	VDR inh	KCNH2 WT inh	KCNH2 3.1 inh	PLK1 PBD block	CBFb RUNX1 block	VDR inh confirm	VDR FP fluor	VDR bla reporter	VDR viability
Cc1ccccc1CS(=O)(=O)c1nnc([C@H](CC(C)C)NC(=O)OC(C)(C)C)o1	-9%	20µM*	-24	-3	8.9µM*	2%	11*	7.1µM*	?	?
CCC(C)(C)NC(=O)C1CCN(S(=O)(=O)c2ccc3c(c2)CCCN3C(C)=O)CC1	/	-5%	/	/	/	/	/	/	/	/
O=S(=O)(/N=C(/Sc1ccccc1)c1ccccc1)c1ccc(Cl)cc1	/	50µM*	/	/	/	/	7.1*	16µM*	-2%	?
Oc1cc2c(cc1C(c1ccc(Br)cc1)N1CCCC1)OCO2 (stereo unspecified)	6%	40µM*	-5	11	1.5µM*	0%	13*	10µM*	-4%	?
CC(=O)c1ccc(N=C2C(=O)Nc3ccccc32)cc1	?	4µM*	2	5	?	/	3.4*	3.5µM*	16%	-7%
CC1(C)Cc2ccccc2C2=NNC(=O)C2=N1	34%	11µM*	7	5	-21%	2%	?	?	-14%	?
O=C(c1cc[n+]([O-])cc1)N1CCc2c([nH]c3ccccc23)C1c1ccccc1Cl (stereo unspecified)	-2%	0%	11	-1	-4%	?	/	/	/	/
COc1ccc(-n2c(SCC#N)nc3c(sc(=S)n3-c3ccccc3)c2=O)c(OC)c1	5%	25µM*	-7	4	6µM*	/	8.4*	?	31%	3%
CCOc1ccc(NC(=O)CC2SC(=O)N(c3ccccc3)C2=O)cc1 (stereo unspecified)	28%	28µM*	-1	-5	9.5µM*	0%	?	?	29%	14%

Bioassay records deposited in PubChem by National Center for Advancing Translational Sciences (NCATS).
